Assay outcomes (PubChem)
ST2 IL33 inh = inhibitors of human ST2 (IL1RL1) binding to IL-33, primary screen, biochemical, AlphaLISA | Interleukin-1 receptor-like 1 (Homo sapiens), Q01638 | AlphaLISA ST2-Fc/biotin-IL-33 interaction, 1 h | inhibition, % for hits at 17 µM | 78,000 tested, 2.3% active; in the data active = inhibition above about 30%
Target sequence (Q01638 whole entry, looked up): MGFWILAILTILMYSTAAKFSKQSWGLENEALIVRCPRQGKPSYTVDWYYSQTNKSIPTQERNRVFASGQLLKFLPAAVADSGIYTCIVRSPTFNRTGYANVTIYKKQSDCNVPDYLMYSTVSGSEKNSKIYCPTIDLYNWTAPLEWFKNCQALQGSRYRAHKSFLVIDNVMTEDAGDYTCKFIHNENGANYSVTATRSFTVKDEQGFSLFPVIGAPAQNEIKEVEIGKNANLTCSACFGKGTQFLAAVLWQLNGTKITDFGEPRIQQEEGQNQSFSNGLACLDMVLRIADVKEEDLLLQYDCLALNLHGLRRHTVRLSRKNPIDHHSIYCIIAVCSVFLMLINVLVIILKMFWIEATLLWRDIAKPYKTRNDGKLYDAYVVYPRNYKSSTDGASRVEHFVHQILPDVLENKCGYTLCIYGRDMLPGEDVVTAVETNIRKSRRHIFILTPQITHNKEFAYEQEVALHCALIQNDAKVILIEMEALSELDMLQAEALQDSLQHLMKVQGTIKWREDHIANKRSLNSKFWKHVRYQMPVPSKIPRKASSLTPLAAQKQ
Starred values were filed as active, the others as inactive; i = inactive; ! = not active in a repeat. This excerpt belongs to a sample that is enriched for hits.

SMILES	ST2 IL33 inh
CC(=O)N1/C(=C/c2ccncc2)C(=O)c2ccccc21	39%*
O=C(c1ccc(-n2cnnc2)cc1Cl)N1CCCC(O)(CO)CC1 (configuration not stated)	i
COc1ccc(C(=O)Nc2c3c(nn2-c2ccc(C)cc2)CS(=O)C3)cc1OC (configuration not stated)	i
O=C1N=c2ccccc2=C1c1sc(Nc2ccc(Br)cc2)nc1O	40%*
Cc1ccc(NC(=O)CC2SC(=Nc3ccccc3)NC2=O)c(C)c1 (configuration not stated)	i
COc1cccc(C=Nc2ccc(N=Cc3cccc(OC)c3OC)cc2)c1OC	i
COc1ccccc1C1NC(=O)NC(C)=C1C(=O)OCCSC (configuration not stated)	i
COc1ccc(C2CC(c3cccs3)=NN2C(C)=O)cc1 (configuration not stated)	i
CCN(CC)c1cc(C)c2cc(NC(=O)Cn3nc([N+](=O)[O-])c(Br)c3C)ccc2n1	i
Cc1cncc(NC(=O)c2cccc(CN3CCCC3c3ccccn3)c2)c1 (configuration not stated)	i
Cn1cncc1-c1nnc([C@H]2CCN(Cc3ccco3)C2)o1	i
COc1ccc(C)cc1NS(=O)(=O)c1ccc(OC)c(OC)c1	i
Cc1cc(C)c(S(=O)(=O)Nc2ccc(S(=O)(=O)Nc3ncccn3)cc2)c(C)c1	i
COc1ccccc1CNC(=O)C[C@@H]1CCNC[C@@H]1Cc1cc(C(C)(C)C)on1	i
Cc1ccc(NC(=O)c2cccc(S(=O)(=O)Nc3cccc(C(=O)O)c3)c2)cc1	i
CCSCCNc1nc(-c2cccnc2)nc2c1cnn2C	i
COc1ccc(C2C(C#N)=C(N)Oc3n[nH]c(C)c32)cc1COc1ccccc1C (configuration not stated)	i
Cc1cccc(NC(=O)C(C)N(c2ccccc2)S(C)(=O)=O)c1 (configuration not stated)	i
O=C(Nc1ccccc1CO)c1ccc(I)cc1	i
N#CC1=C(N)SC(N)=C(C#N)C1c1ccc2c(c1)OCO2	i
CCOc1ccccc1N1CCN(Cc2ccc([N+](=O)[O-])cc2)CC1	i
O=C(O)CSc1cccc(C(=O)Nc2ccc(Br)cc2)c1	i
Cc1n[nH]c(C)c1S(=O)(=O)N1CCC(C(=O)Nc2ccc(Cl)cc2)CC1	i
O=C1NC(=O)c2cc(N=Cc3ccc(Cl)cc3)ccc21	i
CCN(CC)c1ccc(C=C2C(=O)OC(C)(C(C)(C)C)OC2=O)cc1 (configuration not stated)	43%*
SMILES	ST2 IL33 inh
O=C1N=C(N2CCOCC2)S/C1=C/c1ccc(-c2ccccc2)o1	34%*
COc1ccc(C(=O)Nc2ccc(Nc3nc(C)cc(Nc4ccc(C)cc4)n3)cc2)cc1OC	i
O=C1c2ccccc2-c2n[nH]c3cccc1c23	i
CCOc1ccccc1Nc1cc(C)nc2ccc(OC)cc12	i
COc1ccc(CNc2ccc3c(c2)ncn3C(C)(C)C)cc1OC	i
Cc1cc(Nc2ccccc2)nc(Nc2ccc(NC(=O)c3ccc(F)cc3)cc2)n1	i
COc1cc(C2NC(=O)CCC2[N+](=O)[O-])cc(Cl)c1O (configuration not stated)	i
Nc1c(Oc2ccccc2)c(Oc2ccccc2)c(N)c2c1C(=O)c1ccccc1C2=O	92%*
O=C1N=C(N2CCCC2)S/C1=C\c1ccccc1O	i
COc1ccc(N2CN=c3s/c(=C\c4cccc([N+](=O)[O-])c4)c(=O)n3C2)cc1	33%*
CCN1C(=O)N(CCCc2cccnc2)C(=O)C12CCN(C1CCSC1)CC2 (configuration not stated)	i
Nc1c2c(nc3c1CCC3)CCCC2 (tested in a mixture with another compound)	i
COc1ccc(NC(=O)CN2C(=O)C(=O)c3ccccc32)c(OC)c1	i
O=[N+]([O-])c1ccc(N2CCN(CCO)CC2)cc1	i
CC1=C(C#N)C(=O)NC(=O)/C1=C\c1ccc(-c2cccc([N+](=O)[O-])c2)o1	30%*
COc1ccc2c(c1)C(C)=CC(C)(C)N2	42%*
COCC(=O)N[C@H]1C[C@H]2C(=O)NC[C@@H](CCC(=O)N3CCN(c4ccccn4)CC3)N2C1	51%*
Cc1[nH]nc(CCC(=O)N2CC[C@@H](N3CCOCC3)[C@H](O)C2)c1C	i
O=C1c2ccccc2C(=O)c2c1cccc2S(=O)(=O)Nc1ccc(Cl)cc1	52%*
COc1cc(OC)cc(C(=O)Nc2ccc(Nc3nc(C)cc(N(C)C)n3)cc2)c1	i
CCN(CC)c1ccc(N=Cc2ccc(N(CC)CC)cc2O)cc1	60%*
O=C(NCCc1cccs1)N1CCOC(C(F)(F)F)C1 (configuration not stated)	i
CCOC(=O)CNC(=O)N(C)CC1CCCN(CCc2ccccc2OC)C1 (configuration not stated)	i
CN(CCC#N)C(=O)c1cnn2c(C(F)(F)F)cc(-c3ccco3)nc12	i
O=C(NCCCN1CCCCCC1)c1cc2cc3ccc(Cl)cc3nc2o1	44%*!
SMILES	ST2 IL33 inh
CCCCn1ncc(C)c1NC(=O)c1ccsc1	31%*
CN(C)S(=O)(=O)c1ccc(C(=O)Nc2nc3c(cc4c5c(cccc53)CC4)s2)cc1	i
Cc1cc(CC(=O)N2CCCn3nc(C(=O)Nc4ccccc4)cc3C2)on1	i
CCCCNc1nc2c(c(=O)n(C)c(=O)n2C)n1Cc1cccc(Cl)c1	i
CC(C)(C)C1CCc2c(sc3c2C(=O)NC(c2cccs2)N3)C1 (configuration not stated)	i
Cc1nc2ccc(N(C)C)cc2s1	33%*
O=C(O)c1ccccc1CN1CCCCC1CCc1ccc(O)cc1 (configuration not stated)	i
O=[N+]([O-])c1ccc(-c2cnc3ccccc3n2)cc1	31%*
NC(=O)NCCN1CCCC(C(=O)c2ccc(Oc3ccccc3)cc2)C1 (configuration not stated)	i
COc1cc([N+](=O)[O-])ccc1NC(=O)c1cc(I)ccc1Cl	i
COc1ccc(S(=O)(=O)Nc2ccc(NC(C)=O)cc2)cc1	i
CN(C)CCNC(=O)c1ccc2c(c1)ncn2C1CCCCC1	i
CC(=O)Nc1ccc(NC(C)=O)cc1	i
O/N=C\c1c(O)c(Br)cc2oc3c(c12)CCCC3	38%*
CSc1ccc(OC(=O)c2ccc(Br)cc2)cc1	i
O=C(c1cc(COc2ccc3c(c2)CCCC3)on1)N1CCCC1c1nccs1 (configuration not stated)	i
COc1ccccc1-c1ccnc(-n2ncc(C(=O)NC(c3ccncc3)c3ccc(C)cc3)c2C)n1 (configuration not stated)	i
COc1cc(/C=C/c2cc(O)cc(O)c2)ccc1O	i
COc1ccc(S(=O)(=O)NC[C@H]2O[C@@H](CO)[C@@H](O)[C@H]2N2CCN(c3ccccc3OC)CC2)cc1	i
Cc1cccc2oc(-c3cccc(N=Cc4cccc([N+](=O)[O-])c4O)c3)nc12	i
Cc1ccc(N2NC(=O)/C(=C/c3ccc(OCc4ccccc4)cc3)C2=O)cc1Cl	i
COc1ccc(Nc2cc(C)nc(N3CCN(S(=O)(=O)c4ccc(OC)cc4)CC3)n2)cc1	i
N#C/C(=C\Nc1cccc(C(F)(F)F)c1)c1nc(-c2cc3ccccc3oc2=O)cs1	i
N#C/C(=C\c1ccc(N2CCOCC2)cc1)c1nc2ccccc2[nH]1	i
